# ChEMBL document CHEMBL2218924, “A broad activity screen in support of a chemogenomic map for kinase signalling research and drug discovery” (Biochem J, 2013)
# Columns and labels:
# [1] = molecular target: T1, Ephrin type-A receptor 3 (Homo sapiens) (UniProt P29320); settings: at 10 µM
# T1 sequence (whole entry): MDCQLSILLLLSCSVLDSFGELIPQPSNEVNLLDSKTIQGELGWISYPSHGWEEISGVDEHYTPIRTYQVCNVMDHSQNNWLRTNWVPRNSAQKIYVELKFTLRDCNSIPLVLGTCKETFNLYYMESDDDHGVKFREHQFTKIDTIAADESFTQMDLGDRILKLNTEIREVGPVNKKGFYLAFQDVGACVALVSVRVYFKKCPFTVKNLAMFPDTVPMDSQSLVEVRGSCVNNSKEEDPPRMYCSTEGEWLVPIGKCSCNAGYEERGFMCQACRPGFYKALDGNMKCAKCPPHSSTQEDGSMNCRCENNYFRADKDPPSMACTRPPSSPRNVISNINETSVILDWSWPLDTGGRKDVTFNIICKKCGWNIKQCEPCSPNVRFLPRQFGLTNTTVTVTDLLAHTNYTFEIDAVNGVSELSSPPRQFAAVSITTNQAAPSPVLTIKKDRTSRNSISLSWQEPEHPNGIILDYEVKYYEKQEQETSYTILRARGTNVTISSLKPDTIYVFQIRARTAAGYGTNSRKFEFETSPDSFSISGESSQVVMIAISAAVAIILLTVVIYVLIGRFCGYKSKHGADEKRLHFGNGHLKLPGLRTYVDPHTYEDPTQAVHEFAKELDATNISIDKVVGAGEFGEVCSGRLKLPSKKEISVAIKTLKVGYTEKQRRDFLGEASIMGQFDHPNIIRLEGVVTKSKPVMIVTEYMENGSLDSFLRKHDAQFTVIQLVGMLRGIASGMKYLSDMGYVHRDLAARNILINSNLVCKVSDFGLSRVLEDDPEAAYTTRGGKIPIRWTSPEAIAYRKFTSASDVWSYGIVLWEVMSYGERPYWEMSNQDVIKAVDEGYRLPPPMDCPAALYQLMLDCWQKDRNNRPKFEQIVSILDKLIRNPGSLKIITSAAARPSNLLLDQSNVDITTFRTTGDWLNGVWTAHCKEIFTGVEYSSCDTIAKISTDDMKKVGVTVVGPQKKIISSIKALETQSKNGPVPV
# [2] = molecular target: Ephrin type-A receptor 4 (Homo sapiens) (UniProt P54764); settings: at 1 µM
# Sequence of Ephrin type-A receptor 4 (Homo sapiens) (P54764 whole entry): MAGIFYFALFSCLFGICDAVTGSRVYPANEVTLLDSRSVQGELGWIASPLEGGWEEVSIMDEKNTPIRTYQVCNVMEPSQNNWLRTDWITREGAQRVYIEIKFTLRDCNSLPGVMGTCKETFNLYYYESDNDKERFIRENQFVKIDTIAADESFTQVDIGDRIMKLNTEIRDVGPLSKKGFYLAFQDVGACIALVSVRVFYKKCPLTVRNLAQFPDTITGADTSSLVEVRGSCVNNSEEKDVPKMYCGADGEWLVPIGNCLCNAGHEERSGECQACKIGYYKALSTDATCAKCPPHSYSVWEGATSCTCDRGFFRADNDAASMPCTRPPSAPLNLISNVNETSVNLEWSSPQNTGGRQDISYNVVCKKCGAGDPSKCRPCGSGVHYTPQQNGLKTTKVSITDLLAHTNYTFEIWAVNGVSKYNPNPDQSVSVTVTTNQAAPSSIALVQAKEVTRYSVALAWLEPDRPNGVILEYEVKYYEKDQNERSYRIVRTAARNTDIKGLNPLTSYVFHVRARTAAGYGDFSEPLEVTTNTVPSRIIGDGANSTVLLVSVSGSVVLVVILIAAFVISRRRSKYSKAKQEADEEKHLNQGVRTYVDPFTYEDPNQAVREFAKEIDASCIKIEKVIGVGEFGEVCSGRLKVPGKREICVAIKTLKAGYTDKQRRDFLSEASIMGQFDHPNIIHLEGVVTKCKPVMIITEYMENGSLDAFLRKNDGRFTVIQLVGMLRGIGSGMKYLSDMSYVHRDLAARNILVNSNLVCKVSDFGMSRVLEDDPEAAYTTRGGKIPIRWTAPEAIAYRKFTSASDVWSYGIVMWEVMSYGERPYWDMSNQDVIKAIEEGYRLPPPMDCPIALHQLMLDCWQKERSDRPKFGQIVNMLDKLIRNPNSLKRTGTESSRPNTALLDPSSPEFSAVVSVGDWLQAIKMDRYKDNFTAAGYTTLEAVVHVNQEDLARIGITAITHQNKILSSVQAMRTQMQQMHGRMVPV
# [3] = molecular target: Ephrin type-A receptor 4 (Homo sapiens) (UniProt P54764); settings: at 10 µM
# [4] = molecular target: Ephrin type-A receptor 5 (Homo sapiens) (UniProt P54756); settings: at 1 µM
# Sequence of Ephrin type-A receptor 5 (Homo sapiens) (P54756 whole entry): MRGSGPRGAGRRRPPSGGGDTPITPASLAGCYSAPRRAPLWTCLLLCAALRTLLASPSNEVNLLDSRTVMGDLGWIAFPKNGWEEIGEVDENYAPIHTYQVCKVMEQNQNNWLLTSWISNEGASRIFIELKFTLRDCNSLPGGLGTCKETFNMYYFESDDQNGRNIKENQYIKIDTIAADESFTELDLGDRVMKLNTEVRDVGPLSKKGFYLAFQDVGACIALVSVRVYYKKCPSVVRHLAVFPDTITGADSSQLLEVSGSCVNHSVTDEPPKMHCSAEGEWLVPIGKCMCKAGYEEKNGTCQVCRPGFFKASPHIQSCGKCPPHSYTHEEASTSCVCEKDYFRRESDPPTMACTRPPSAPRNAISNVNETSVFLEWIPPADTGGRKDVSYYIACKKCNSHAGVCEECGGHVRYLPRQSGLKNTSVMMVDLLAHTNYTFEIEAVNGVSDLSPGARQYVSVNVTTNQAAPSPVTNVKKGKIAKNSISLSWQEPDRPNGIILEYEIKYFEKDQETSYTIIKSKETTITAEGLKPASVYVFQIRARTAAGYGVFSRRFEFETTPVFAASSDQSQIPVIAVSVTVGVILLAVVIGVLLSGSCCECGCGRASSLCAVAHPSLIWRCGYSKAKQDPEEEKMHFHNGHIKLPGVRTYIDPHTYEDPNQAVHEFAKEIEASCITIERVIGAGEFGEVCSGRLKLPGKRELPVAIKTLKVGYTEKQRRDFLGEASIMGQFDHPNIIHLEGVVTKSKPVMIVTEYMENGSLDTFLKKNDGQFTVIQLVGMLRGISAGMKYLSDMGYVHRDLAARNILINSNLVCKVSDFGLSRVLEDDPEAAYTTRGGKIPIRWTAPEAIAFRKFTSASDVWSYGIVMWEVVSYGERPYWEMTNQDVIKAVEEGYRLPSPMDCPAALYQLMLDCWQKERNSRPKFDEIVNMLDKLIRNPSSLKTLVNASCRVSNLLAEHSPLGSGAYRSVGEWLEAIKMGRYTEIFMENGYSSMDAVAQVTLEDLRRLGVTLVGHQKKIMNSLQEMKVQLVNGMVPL
# [5] = molecular target: Ephrin type-A receptor 5 (Homo sapiens) (UniProt P54756); settings: at 10 µM
# [6] = molecular target: T2, Ephrin type-B receptor 1 (Homo sapiens) (UniProt P54762); settings: at 1 µM
# T2 sequence (whole entry): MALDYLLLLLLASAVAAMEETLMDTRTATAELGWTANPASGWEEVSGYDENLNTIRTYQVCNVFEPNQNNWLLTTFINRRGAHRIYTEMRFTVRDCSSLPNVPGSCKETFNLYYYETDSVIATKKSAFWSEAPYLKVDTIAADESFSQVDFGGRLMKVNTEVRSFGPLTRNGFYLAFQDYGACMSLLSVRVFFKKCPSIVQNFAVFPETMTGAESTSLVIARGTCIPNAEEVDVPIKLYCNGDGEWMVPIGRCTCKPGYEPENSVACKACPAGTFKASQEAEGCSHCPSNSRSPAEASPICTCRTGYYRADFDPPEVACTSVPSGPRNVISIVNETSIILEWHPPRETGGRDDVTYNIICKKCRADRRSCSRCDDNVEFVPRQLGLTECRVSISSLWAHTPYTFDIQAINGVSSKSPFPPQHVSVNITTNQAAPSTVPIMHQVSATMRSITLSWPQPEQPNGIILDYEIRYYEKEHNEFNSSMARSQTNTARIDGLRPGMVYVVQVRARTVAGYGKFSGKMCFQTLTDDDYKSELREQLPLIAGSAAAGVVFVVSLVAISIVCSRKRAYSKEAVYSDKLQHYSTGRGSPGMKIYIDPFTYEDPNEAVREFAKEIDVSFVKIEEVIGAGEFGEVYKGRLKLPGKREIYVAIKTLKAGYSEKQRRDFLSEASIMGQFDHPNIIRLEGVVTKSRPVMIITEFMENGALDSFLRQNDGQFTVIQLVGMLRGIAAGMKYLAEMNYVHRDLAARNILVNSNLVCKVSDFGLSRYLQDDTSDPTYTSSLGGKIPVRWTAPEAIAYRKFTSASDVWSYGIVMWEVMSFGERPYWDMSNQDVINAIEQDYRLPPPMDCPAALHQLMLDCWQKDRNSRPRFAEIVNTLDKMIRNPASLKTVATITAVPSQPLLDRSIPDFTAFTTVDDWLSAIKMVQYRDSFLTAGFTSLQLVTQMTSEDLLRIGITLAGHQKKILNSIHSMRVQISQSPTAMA
# [7] = molecular target: T2, Ephrin type-B receptor 1 (Homo sapiens); settings: at 10 µM
# [8] = molecular target: T3, Ephrin type-B receptor 2 (Homo sapiens) (UniProt P29323); settings: at 1 µM
# T3 sequence (whole entry): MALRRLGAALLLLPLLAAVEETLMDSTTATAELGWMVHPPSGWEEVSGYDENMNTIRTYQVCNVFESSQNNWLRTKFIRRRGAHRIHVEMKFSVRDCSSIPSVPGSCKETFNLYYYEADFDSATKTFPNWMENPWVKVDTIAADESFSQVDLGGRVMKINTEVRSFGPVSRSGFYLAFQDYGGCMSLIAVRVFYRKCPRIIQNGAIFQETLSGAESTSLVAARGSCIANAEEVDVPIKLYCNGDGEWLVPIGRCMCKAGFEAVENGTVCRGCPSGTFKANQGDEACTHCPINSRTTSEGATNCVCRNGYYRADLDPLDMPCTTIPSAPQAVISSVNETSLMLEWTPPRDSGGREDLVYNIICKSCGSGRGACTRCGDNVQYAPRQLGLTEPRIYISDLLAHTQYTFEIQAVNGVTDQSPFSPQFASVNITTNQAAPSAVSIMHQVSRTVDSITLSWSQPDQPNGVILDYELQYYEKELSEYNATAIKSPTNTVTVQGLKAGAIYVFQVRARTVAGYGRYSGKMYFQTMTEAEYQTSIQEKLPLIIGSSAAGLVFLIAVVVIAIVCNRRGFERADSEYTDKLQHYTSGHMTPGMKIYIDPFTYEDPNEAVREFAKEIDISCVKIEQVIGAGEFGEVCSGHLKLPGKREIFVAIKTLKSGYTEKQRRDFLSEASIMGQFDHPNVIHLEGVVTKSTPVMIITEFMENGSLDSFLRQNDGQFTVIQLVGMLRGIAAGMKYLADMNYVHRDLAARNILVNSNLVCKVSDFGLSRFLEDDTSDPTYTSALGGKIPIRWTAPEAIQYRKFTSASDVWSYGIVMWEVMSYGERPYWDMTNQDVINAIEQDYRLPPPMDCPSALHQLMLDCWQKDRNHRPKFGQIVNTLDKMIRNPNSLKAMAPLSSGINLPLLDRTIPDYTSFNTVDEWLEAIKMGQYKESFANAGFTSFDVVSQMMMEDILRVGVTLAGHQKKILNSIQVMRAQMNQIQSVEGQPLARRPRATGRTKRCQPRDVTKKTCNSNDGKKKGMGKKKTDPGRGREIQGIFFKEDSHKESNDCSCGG
# [9] = molecular target: T3, Ephrin type-B receptor 2 (Homo sapiens); settings: at 10 µM
# [10] = molecular target: Receptor tyrosine-protein kinase erbB-4 (Homo sapiens) (UniProt Q15303); settings: at 1 µM
# Sequence of Receptor tyrosine-protein kinase erbB-4 (Homo sapiens) (Q15303 whole entry): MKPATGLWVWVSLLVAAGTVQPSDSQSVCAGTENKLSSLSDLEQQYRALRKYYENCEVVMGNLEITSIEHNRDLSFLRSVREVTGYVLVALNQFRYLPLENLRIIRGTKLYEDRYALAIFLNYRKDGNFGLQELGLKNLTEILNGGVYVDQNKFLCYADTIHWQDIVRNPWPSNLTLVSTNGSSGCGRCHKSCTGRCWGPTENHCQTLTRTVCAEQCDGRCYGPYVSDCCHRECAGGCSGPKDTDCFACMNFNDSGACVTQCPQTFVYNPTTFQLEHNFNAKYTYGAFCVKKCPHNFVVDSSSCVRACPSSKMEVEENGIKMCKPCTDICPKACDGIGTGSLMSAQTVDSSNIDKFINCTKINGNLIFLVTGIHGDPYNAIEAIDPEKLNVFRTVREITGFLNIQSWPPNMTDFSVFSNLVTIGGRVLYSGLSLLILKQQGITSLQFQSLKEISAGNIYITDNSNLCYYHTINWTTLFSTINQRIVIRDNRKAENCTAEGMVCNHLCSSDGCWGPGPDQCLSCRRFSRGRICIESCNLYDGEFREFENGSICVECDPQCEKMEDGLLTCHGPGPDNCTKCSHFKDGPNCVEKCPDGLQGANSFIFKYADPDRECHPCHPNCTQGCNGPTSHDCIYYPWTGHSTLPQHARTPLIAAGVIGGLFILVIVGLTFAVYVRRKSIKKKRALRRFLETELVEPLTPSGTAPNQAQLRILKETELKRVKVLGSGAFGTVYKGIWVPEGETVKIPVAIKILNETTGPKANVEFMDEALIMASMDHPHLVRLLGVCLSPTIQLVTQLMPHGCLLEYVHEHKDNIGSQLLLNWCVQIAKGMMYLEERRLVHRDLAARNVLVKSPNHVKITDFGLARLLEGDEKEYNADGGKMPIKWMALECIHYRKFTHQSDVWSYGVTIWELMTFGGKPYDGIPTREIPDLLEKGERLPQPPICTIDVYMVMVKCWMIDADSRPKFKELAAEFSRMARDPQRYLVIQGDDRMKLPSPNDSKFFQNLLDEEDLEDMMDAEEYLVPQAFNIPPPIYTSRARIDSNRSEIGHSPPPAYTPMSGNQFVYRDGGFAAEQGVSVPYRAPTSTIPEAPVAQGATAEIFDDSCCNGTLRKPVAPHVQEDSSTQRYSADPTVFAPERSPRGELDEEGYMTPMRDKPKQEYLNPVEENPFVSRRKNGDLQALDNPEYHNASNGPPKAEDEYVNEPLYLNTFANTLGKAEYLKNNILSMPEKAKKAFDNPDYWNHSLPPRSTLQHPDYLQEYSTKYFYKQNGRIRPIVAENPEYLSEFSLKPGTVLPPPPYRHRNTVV
# [11] = molecular target: Receptor tyrosine-protein kinase erbB-4 (Homo sapiens) (UniProt Q15303); settings: at 10 µM
compound,measurement,setting,value
N#Cc1cnc2cnc(NCc3cccnc3)cc2c1Nc1ccc(F)c(Cl)c1,residual activity,[1],72%
same,residual activity,[2],103%
same,residual activity,[3],76%
same,residual activity,[4],56%
same,residual activity,[5],46%
same,residual activity,[6],100%
same,residual activity,[7],89%
same,residual activity,[8],99%
same,residual activity,[9],100%
same,residual activity,[10],132%
same,residual activity,[11],128%
